Experimental data taken from PubChem BioAssay AID431 (Sanford-Burnham Center for Chemical Genomics, 2006).
Hit rate of the full screen: of about 63,000 compounds, about 1,100 (1.7%) were called active.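 The calls were made as follows: active = compounds whose percent cytotoxicity in the single-dose primary screen, scaled between solvent and toxic-drug controls, exceeds 50; inactive = the rest.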 For the sample, actives were picked, then their nearest neighbours and some compounds at random. Measured potencies and affinities stand elsewhere.

Assay: cytotoxicity in KRAS-transformed pancreatic duct cells, primary screen, cell-based, fluorescence, HTS (AID 431);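 also: 0% = DMSO solvent wells and 100% = doxorubicin-treated wells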
Conditions: HPDE-C7K KRASV12 cells, Alamar Blue viability, 48 h; at 10 µM; hits give high values
In the case of Cc1cc2n(n1)C(c1ccccc1)Nc1ccccc1-2 (configuration not stated), the cytotoxicity is reported as 15.3% (inactive). For COc1ccc(C(=O)c2ccc(N(C)C)cc2)c(OC)c1, the cytotoxicity was 56.3% (active). With CCOc1cc(C2c3c(n[nH]c3C)C(=O)N2c2ccc(Br)cc2)ccc1O (configuration not stated) the cytotoxicity was 21.7% (inactive). For O=C(COc1ccccc1Br)NCc1ccco1, the cytotoxicity was -11.3% (inactive). In the case of CC1(C)OC(=O)C2(Cc3ccccc3N3CCCCC32)C(=O)O1 (configuration not stated), the cytotoxicity is reported as -0.5% (inactive). For CC(=O)Nc1ccc(NC(=O)Oc2ccccc2)cc1, the cytotoxicity was -2.5% (inactive). With CCOC(=O)c1csc(NC(=O)c2ccc(S(=O)(=O)N(C)C)cc2)n1 the cytotoxicity was 5.4% (inactive). With COCCN(CCOC)S(=O)(=O)c1ccc(C(=O)Nc2nnc(C)o2)cc1 the cytotoxicity was -7.3% (inactive). With COC(=O)C(C(=O)Nc1cc(C)on1)C1CCCCCC1 (configuration not stated) the cytotoxicity was -4.9% (inactive). For CC(=O)c1cccc(NC(=O)CN(Cc2ccccc2)S(C)(=O)=O)c1, the cytotoxicity was -3.4% (inactive). With COC(=O)c1[nH]c2c(c1C)C(=O)CC(c1cccs1)C2 (configuration not stated) the cytotoxicity was 75.6% (active). With c1ccc(-n2nnnc2SCCCSc2nc3ccccc3s2)cc1 the cytotoxicity was 2% (inactive). In the case of COc1ccccc1Nc1nc(-c2cccs2)cs1, the cytotoxicity is reported as 18.3% (inactive). For O=C(Nc1ccc(Oc2ccc(NC(=O)c3ccco3)c(NC(=O)c3ccco3)c2)cc1)c1ccco1, the cytotoxicity was 29.9% (inactive). For O=C1CN(C(=O)c2ccc(Br)o2)C(c2ccccc2)c2cc(F)ccc2N1 (configuration not stated), the cytotoxicity was 3% (inactive). In the case of Cc1ccc(SCc2[nH]nc3c2C(c2ccc(C)o2)C(C#N)=C(N)O3)cc1 (configuration not stated), the cytotoxicity is reported as 10.8% (inactive). With CCOc1ccc(C(=O)Nc2cccc(-c3nc4cccnc4o3)c2)cc1Cl the cytotoxicity was 56% (active). In the case of CC[C@]1(O)C[C@@H]2CN(CCc3c([nH]c4ccccc34)[C@@](C(=O)OC)(c3cc4c(cc3OC)N(C)[C@H]3[C@@](O)(C(=O)OC)[C@H](OC(C)=O)[C@]5(CC)C=CCN6CC[C@]43[C@@H]65)C2)C1, the cytotoxicity is reported as 74.9% (active). For CC1=Nn2c(nnc2-c2n[nH]c3c2CCC3)SC1, the cytotoxicity was -0.7% (inactive). In the case of COc1cccc(NC(=O)c2ccccc2-c2nc(-c3ccccc3)no2)c1, the cytotoxicity is reported as 25.4% (inactive). For c1ccc(-n2nnnc2Oc2cccc3cccnc23)cc1, the cytotoxicity was -4.5% (inactive). With O=C(Oc1cccc(Br)c1)c1cccnc1 the cytotoxicity was -13.7% (inactive). In the case of N#CC1=C(N)SC(N)=C(C#N)C1c1ccnc2ccccc12, the cytotoxicity is reported as -13.5% (inactive). With FC(F)(F)c1cc(-c2ccccc2)nc(N2CCCCC2)n1 the cytotoxicity was -12.8% (inactive). In the case of Clc1ccc(COn2nnc3ccccc32)c(Cl)c1, the cytotoxicity is reported as 0.9% (inactive). For Nc1nc(-c2ccccc2Br)cs1, the cytotoxicity was 15.5% (inactive). In the case of O=C(c1cccc(COc2ccc(Cl)cc2Cl)c1)N1CCN(c2ccccn2)CC1, the cytotoxicity is reported as 99% (active). For CCOC(=O)c1cc(-c2ccc(/C=N\n3cnnc3)o2)ccc1Cl, the cytotoxicity was -11% (inactive). With N#CC1=C(SCC(=O)NC2CC2)NC(=O)C(C#N)C12CCCCC2 (configuration not stated) the cytotoxicity was -27.1% (inactive). With CCCCCCNC(=O)c1c(O)c2ccccc2[nH]c1=O the cytotoxicity was -1.5% (inactive). With O=C(O)CCN1C(=O)C2C3C=CC(C3)C2C1=O (configuration not stated) the cytotoxicity was 4.7% (inactive). In the case of CC1Cc2ccccc2N1C(=O)CN1C(=O)NC(C)(c2ccc3c(c2)OCCO3)C1=O (configuration not stated), the cytotoxicity is reported as 1.8% (inactive). For CC(C)CC(=O)Nc1cccc(-c2cn3ccsc3n2)c1, the cytotoxicity was 11.7% (inactive). With CCOC(=O)c1c(C)n(C)c2ccc(O)c(CN3CCN(C)CC3)c12 the cytotoxicity was 4.9% (inactive). With CCOC(=O)c1ccc(NC(=O)N2CCc3ccccc32)cc1 the cytotoxicity was 16.1% (inactive). In the case of CCC(Sc1nc(=O)cc(N)n1CCc1ccccc1)C(=O)Nc1cc(C)on1 (configuration not stated), the cytotoxicity is reported as -10.3% (inactive). With COc1ccc(Cl)cc1S(=O)(=O)N1CCN(C(=O)c2cc(OC)c(OC)c(OC)c2)CC1 the cytotoxicity was -3.4% (inactive). For O=C(CCc1ccccc1)Nc1ccc(N2CCOCC2)cc1, the cytotoxicity was 2.6% (inactive). With CCN(CC)S(=O)(=O)c1ccc(NC(=O)Cn2cnc3ccccc3c2=O)cc1 the cytotoxicity was -6.7% (inactive). With COc1ccc(-c2nc(CS(=O)CC(=O)NCc3ccco3)c(C)o2)cc1OC (configuration not stated) the cytotoxicity was 1.1% (inactive). In the case of CCSc1nnc(NC(=O)c2cc(C)oc2C)s1, the cytotoxicity is reported as 10.1% (inactive). With CC(C)(C)c1ccc(-c2nc(C#N)c(NCc3ccncc3)o2)cc1 the cytotoxicity was 60.5% (active). For Cc1cccn2c(=O)c3cc(C(=O)N4CCN(c5ccccc5)CC4)n(C)c3nc12, the cytotoxicity was -5.9% (inactive). With Cc1oc2cc(O)ccc2c(=O)c1-c1cnn(-c2ccccc2)c1 the cytotoxicity was 22.6% (inactive). In the case of CCn1c(SCC(=O)Nc2ccc3c(c2)c2ccccc2n3CC)nnc1-c1ccco1, the cytotoxicity is reported as 57.1% (active). With c1ccc2oc(SCc3nc4ccccc4s3)nc2c1 the cytotoxicity was 1.9% (inactive). For Nc1nnnn1/N=C/c1cccc(Oc2ccccc2)c1, the cytotoxicity was -6.8% (inactive). With C=CCn1c(COc2ccccc2)nnc1SCC(=O)Nc1ccc(S(N)(=O)=O)cc1 the cytotoxicity was -13.8% (inactive). For CC1CCN(CC(O)COC2CCC(C(C)(C)C)CC2)CC1 (configuration not stated), the cytotoxicity was 50.3% (active). In the case of Cc1c(C(C)O)nnn1-c1nonc1N (configuration not stated), the cytotoxicity is reported as 7.8% (inactive). With CCCCn1c(SCc2c(C)noc2C)nc2cc(S(N)(=O)=O)ccc21 the cytotoxicity was 39.5% (inactive). With O=C(COc1ccccc1)N1CCN(c2ncnc3c2cnn3-c2ccccc2)CC1 the cytotoxicity was 5.3% (inactive). In the case of COc1ccccc1NC(=O)Nc1c(C)n(C)n(-c2ccccc2)c1=O, the cytotoxicity is reported as -1.8% (inactive). In the case of C=CCOc1nc2c(c(=O)n(Cc3ccc(Cl)cc3)c(=O)n2C)n1C, the cytotoxicity is reported as -0.2% (inactive). With CC(C)n1nc(C(=O)Nc2nc3ccc(S(C)(=O)=O)cc3s2)c2ccccc2c1=O the cytotoxicity was 53.7% (active). With CCc1cc2c(N3CCCCC3)ncnc2s1 the cytotoxicity was -10.5% (inactive). With O=C(Nc1nc2ccccc2n1CCN1CCCC1)c1ccc(Cl)cc1 the cytotoxicity was 62.1% (active). With FC(F)(F)c1cc(-c2ccco2)nc(NCc2ccco2)n1 the cytotoxicity was -0.2% (inactive). In the case of COc1cccc2sc(Nc3nnc(-c4ccccc4Cl)o3)nc12, the cytotoxicity is reported as 31.7% (inactive). For COc1cc(OC)cc(C(=O)NCc2n[nH]c(=S)n2-c2ccccc2)c1, the cytotoxicity was -3.1% (inactive). For O=c1c(-c2ccccc2)coc2c(CN3CCCC3)c(O)ccc12, the cytotoxicity was -6.5% (inactive). In the case of CCN(CC)c1ccc2cc(-c3nnc(-c4ccncc4)o3)c(=O)oc2c1, the cytotoxicity is reported as 71.1% (active).
